# Reference: the supplement of paper PMC6555819
# Tests used:
# Experiment in all cases: PBM binding z-score (relative to random genomic background probes); higher = stronger binding; sequences stand for … in GC…GCGATTGACAGCGTAGAATGAAGG
# [1] = tested on: FXR:RXRa (NR concentration 270 nM, RXRa partner concentration 90 nM)
# How it was run: (§1)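 Custom Agilent 4×180K protein-binding microarrays carried double-stranded probes. Their 34-nt variable regions held direct-repeat seeds, single-nucleotide variants, half-site ablations and random human genomic background sequences. Arrays were incubated 1 h with ligand-free nuclear receptor dimers in PBS pH 7.4, 2% milk, 0.02% Triton X-100, 1 mM DTT, 0.2 mg/mL BSA and 0.4 mg/ml salmon testes DNA. Antibodies against each partner (one per run) detected binding, and scanned fluorescence was regression-normalized. Binding z-scores use random background probes as reference.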
# [2] = tested on: LXRa:RXRa (NR concentration 270 nM, RXRa partner concentration 90 nM)
# How it was run: as §1
# [3] = tested on: LXRa homodimer (NR concentration 270 nM)
# How it was run: as §1
# [4] = tested on: LXRb:RXRa (NR concentration 270 nM, RXRa partner concentration 90 nM)
# How it was run: as §1
# [5] = tested on: PPARa:RXRa (NR concentration 270 nM, RXRa partner concentration 90 nM)
# How it was run: as §1
# [6] = tested on: PPARg:RXRa (NR concentration 180 nM, RXRa partner concentration 90 nM)
# How it was run: as §1
# [7] = tested on: PPARg:RXRa 270nM:90nM, anti-RXR (NR concentration 270 nM, RXRa partner concentration 90 nM)
# How it was run: as §1
# [8] = tested on: PPARg:RXRa 30nM:10nM, anti-RXR (NR concentration 30 nM, RXRa partner concentration 10 nM)
# How it was run: as §1
# [9] = tested on: PPARg:RXRa 90nM:30nM, anti-RXR (NR concentration 90 nM, RXRa partner concentration 30 nM)
# How it was run: as §1
# [10] = tested on: PPARg:RXRa DBDmut IVT, anti-RXR (DBD mutation: RXRa K156A/R161A, NR concentration 270 nM, RXRa partner concentration 90 nM)
# How it was run: as §1
# [11] = tested on: PPARg:RXRa IVT, anti-PPARg (NR concentration 270 nM, RXRa partner concentration 90 nM)
# How it was run: as §1
# [12] = tested on: PPARg homodimer (NR concentration 180 nM)
# How it was run: as §1
# [13] = tested on: PXR:RXRa (NR concentration 270 nM, RXRa partner concentration 90 nM)
# How it was run: as §1
# [14] = tested on: PXR homodimer (NR concentration 270 nM)
# How it was run: as §1
# [15] = tested on: RARa:RXR (NR concentration 270 nM, RXRa partner concentration 90 nM)
# How it was run: as §1
# [16] = tested on: RARa homodimer (NR concentration 270 nM)
# How it was run: as §1
# [17] = tested on: RARb:RXRa (NR concentration 270 nM, RXRa partner concentration 90 nM)
# How it was run: as §1
# [18] = tested on: LXRb homodimer (NR concentration 270 nM)
# How it was run: as §1
# [19] = tested on: PPARg DBDmut:RXRa IVT, anti-PPARg (DBD mutation: PPARg1 K132A/R137A, NR concentration 270 nM, RXRa partner concentration 90 nM)
# How it was run: as §1
# [20] = tested on: PPARg DBDmut IVT, anti-PPARg (DBD mutation: PPARg1 K132A/R137A, NR concentration 270 nM)
# How it was run: as §1
Sequence,PBM binding z-score [1],PBM binding z-score [2],PBM binding z-score [3],PBM binding z-score [4],PBM binding z-score [5],PBM binding z-score [6],PBM binding z-score [7],PBM binding z-score [8],PBM binding z-score [9],PBM binding z-score [10],PBM binding z-score [11],PBM binding z-score [12],PBM binding z-score [13],PBM binding z-score [14],PBM binding z-score [15],PBM binding z-score [16],PBM binding z-score [17],PBM binding z-score [18],PBM binding z-score [19],PBM binding z-score [20]
TCGAGTAGGTTACGGGGGCATTCACGGATGAAGA,2.41,2.89,0.361,4.92,4.38,5.82,6.16,3.37,5.06,5.07,6.04,2.12,3.21,1.4,3.16,0.0892,2.51,,,
TCGAGTAGGTTACGGCGGCATTCAGGGATGAAGA,-0.0492,0.356,-0.342,0.0226,1.32,0.838,1.73,1.18,1.43,3.16,2.85,-0.171,-0.0606,-0.885,0.128,-1.2,0.794,,,
TCGAGTAGGTTACTGGGGCATTCAGGGATGAAGA,0.441,0.372,-0.186,0.462,3.51,4.99,4.53,2.29,3.46,5.34,6.18,0.888,,-0.522,0.925,-0.357,1.08,,,
TCGAGTGGGTTACGGGGGCATTCAGGGATGAAGA,2.78,3.03,1.26,5.08,4.26,5.66,5.53,3.59,4.84,4.62,6.37,1.92,3.59,2.12,3.12,1.12,2.46,,,
CCGAGTAAGTTACGAGGGGGCATTCAGTGCGAAT,0.776,3.84,0.71,3.69,1.99,-0.0159,1.15,0.0165,0.85,0.778,0.899,0.949,,4.68,2.13,0.219,1.09,,,
CTATGTAGGTTAAAGGGGTCATTCAGTTTGAAAG,6.38,5.21,4.18,5.82,6.43,9.57,8.21,7.05,8.61,7.95,7.63,7.13,,13,,1.99,3.87,,,
CTCGAAAGGGCGTGCTCAGGTGAGTATACCAAAC,0.538,0.109,-0.329,,0.533,-0.312,0.0309,-0.439,-0.22,-0.316,0.335,-0.194,-0.0546,0.0968,0.278,-0.187,1.37,-0.824,-0.537,-0.0248
CCTACTGGGCCGAGGTCATTGATCAGTCAAAGCA,4.08,3.71,1.15,,3.96,3.02,3.38,0.749,2.52,1.55,2.71,2.05,4.62,2.49,4.33,-0.11,3.19,-0.228,-0.758,-1.27
AGAATGAGGTTACCAAAGATCAGTGAAACGCTTG,1.73,6.11,0.0874,,3.4,2.6,2.57,1.19,2.06,4.06,3.2,0.652,1.56,0.0456,1.9,0.395,2.06,-0.00616,1.32,0.399
CCTACTGGGCCACGAAAGGGCATTGATTCAGTGA,-0.208,0.621,-0.166,,1.7,1.78,1.95,0.197,0.806,5.38,5.14,-0.0604,0.616,-0.539,0.471,-0.24,1.69,-1.21,0.311,0.299
ATCGAAAGGTCGTGAGGTGAGTACACAGAAAGGC,4.79,4.23,0.197,,5.02,3.98,4.57,1.74,3.26,0.432,2.33,2.45,3.57,0.557,4.33,0.76,3.91,0.501,1.04,0.897
ATATGTAGGTTATCGGGTCATTCATTTTGCGCAT,3.17,3.12,1.9,,5.09,7.3,6.11,3.77,5.76,7.75,7.84,4.1,3.39,1.23,3.75,2.1,2.43,1.4,5.27,4.21
CTTAGTTGGTCAGGAGGTCACACACCGGATATGA,3.89,3.72,2.38,,4.35,4.41,4.69,2.41,4.39,3.35,4.3,3.81,4.37,1.79,4.74,3.28,3.83,0.947,1.44,1.09
CCTACTGGGCCAAGGTCATTGACCAGTCAAAGCA,3.77,4.03,1.67,,4.03,4.3,4.66,2.17,4.38,3.82,4.84,1.94,3.71,1.37,3.95,-0.225,3.45,-0.702,-0.707,-1.06
CCTACTGGGCCATTAAGAGGTCATTGATCATATG,2.62,4.19,6.58,,3.94,2.19,3.06,0.745,2,4.25,4.13,2.02,4.48,1.79,4.14,0.836,2.94,0.0638,0.259,0.0479
